TIM10 inh – growth inhibitors of isogenic TIM10 control yeast, primary screen, counter-screen for tim10-1 yeast inhibitor project, luminescence, uHTS. actives 1.4% (n = 330,000). inhibition, % at 10 µM. S. cerevisiae TIM10 strain growth, BacTiter-Glo luminescence, 24 h. AID 463195, 2010;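 active = inhibition of 40% or more at the single tested concentration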;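 note: wild-type TIM10 isogenic control strain grown at permissive 25 °C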
PfHsp90 yeast 2 – growth inhibition of PfHsp90-expressing yeast, primary screen, antimalarial PfHsp90 inhibitor project, S. cerevisiae, BacTiter-Glo luminescence, single point, set 2; BacTiter-Glo ATP, 48 h; yeast lacking PDR1 and PDR3 efflux regulators; inhibition, % at 9.4 µM; actives 0.32% (n = 310,000); AID 504621, 2011;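 active = every replicate shows inhibition above about 80%, whatever the replicate mean, limit read from the data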;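 note: 0% = DMSO neutral controls and 100% = 20 µM radicicol positive controls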
tim10-1 inh – growth inhibitors of tim10-1 mutant yeast, primary screen, luminescence, uHTS | inhibition, % at 20 µM | AID 463190, 2010 | S. cerevisiae tim10-1 ts strain growth, BacTiter-Glo, 24 h | actives 2.2% (n = 330,000);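 active = inhibition of at least 40%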;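 note: mutant grown at 25 °C; 0% = DMSO wells with yeast and 100% = wells holding no yeast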
NALP3 yeast inh – NALP3 inflammasome inhibitors in reconstituted yeast, primary screen, luminescence, uHTS. inhibition, % at 10 µM. Yeast reconstituted NLRP3/ASC/caspase-1, beta-gal luminescence, 24 h. actives 0.39% (n = 330,000);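 active = inhibition of 50% or more; inactive = inhibition below 50%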;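 note: plate controls were induced DMSO wells for no effect and uninduced yeast grown without galactose for full effect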
NALP1 yeast inh – NALP1 inflammasome inhibitors in reconstituted yeast, colorimetric, S. cerevisiae, triplicate retest. S. cerevisiae NALP1/ASC/caspase-1 growth, X-gal OD620, 72 h. actives 0.61% (n = 280,000). AID 2071, 2009. inhibition, % at 10 µM; in the data active = inhibition mostly above about 24%, no sharp cut-off; inactive = mostly below about 32%
tim23-1 inh – growth inhibitors of tim23-1 mutant yeast, primary screen, luminescence, uHTS | S. cerevisiae tim23-1 growth, BacTiter-Glo luminescence, 24 h | inhibition, % at 20 µM | actives 1.3% (n = 330,000);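 active = growth inhibition of the mutant yeast at or above 50%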;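 note: temperature-sensitive mutant grown at 25 °C; plate controls were DMSO-treated mutant yeast for no effect and medium wells lacking yeast for full effect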
tim10-1 conf – growth inhibitors of tim10-1 mutant yeast, confirmation, single concentration, luminescence, S. cerevisiae; S. cerevisiae tim10-1 ts strain growth, BacTiter-Glo, 24 h; inhibition, % at 20 µM; AID 463213, 2010; shares compounds with tim10-1 inh; actives 56% (n = 7,400);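 active = inhibition of yeast growth at or above a set limit in either of two repeat tests at 20 µM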;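 note: tim10-1 mutant grown at permissive 25 °C to find synthetic lethal compounds; 0% = DMSO yeast wells and 100% = medium wells without yeast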
Active calls of the source: *; / = not tested or not shown. A selection: hits, their analogues and other compounds. The true share with any hit is near 4.2%.

SMILES	TIM10 inh	PfHsp90 yeast 2	tim10-1 inh	NALP3 yeast inh	NALP1 yeast inh	tim23-1 inh	tim10-1 conf
CSCCC(NC(=O)c1ccco1)C(=O)N1CCCC(C(F)(F)F)C1 (stereo not given)	7	-6	8	3	/	-7	/
CC1CC1C(=O)OCC(=O)Nc1ccc2[nH]c(=O)[nH]c2c1 (stereo not given)	3	/	2	5	-1	8	/
Cc1ccc(-c2cc(-c3ccccc3)[nH]c(=S)c2C#N)cc1	2	13	54*	-1	30	36	26
O=C(Nc1ccc(N2CCCCC2)cc1)c1ccccn1	21	35	41*	27	4	43	31*
COc1cc2c(c3oc(-c4ccccc4)cc(=O)c13)C=CC(C)(C)O2	17	-6	47*	3	10	47	-1
Cc1cc(C)nc(N(C#N)Cc2cccc3ccccc23)n1	6	7	48*	14	-5	32	35*
CNc1sc(C(=O)c2ccccc2F)c(N)c1-c1nc2ccccc2s1	35	/	46*	28	25	24	35*
Cc1ccc(CNC(=O)c2ccccc2NC(=O)CN2CC(C)OC(C)C2)cc1 (stereo not given)	1	16	7	18	-1	16	/
COc1cc(/C=N/NC(=O)c2ccc([N+](=O)[O-])cc2Cl)cc(Br)c1O	-3	13	-3	12	22	2	/
N/C(=N\OC(=O)Cc1ccccc1)c1cccc(Br)c1	-1	-22	9	-9	6	23	/
COc1cccc(C(=O)CSc2nnnn2C2CCCCC2)c1	11	-25	44*	18	6	46	37*
N/C(=N\OC(=O)c1cccc(Cl)c1)c1cccnc1	21	13	16	-13	8	39	/
Cc1nc(NS(=O)(=O)c2ccc(Br)cc2)c2c3c(sc2n1)CCC3	20	-15	14	10	0	32	/
C/C(N)=C(/C#N)C(=O)CSc1nc(-c2ccccc2)c(-c2ccccc2)o1	3	-10	31	-37	-1	21	/
COc1ccc(CNCCC(c2ccc(OC(C)C)cc2)c2ccccc2OC)cc1 (stereo not given)	24	-12	2	20	22	15	/
CCSc1oc(-c2ccco2)nc1S(=O)(=O)c1ccc(F)cc1	18	-23	36	6	22	29	/
Cc1cc(NC(=O)c2c(F)cccc2Cl)n(-c2nc3ccccc3[nH]2)n1	1	-31	40*	6	17	37	30
COc1ccc(-c2csc(CCn3nc(C)cc3C)n2)cc1	25	-17	41*	4	6	27	35*
COc1ccc(/C=N/Nc2nc(C(=O)O)cs2)cc1	-15	-5	12	22	-18	10	/
Cc1onc(-c2ccccc2)c1C(=O)Nc1sc2c(c1C(N)=O)CCC2	13	/	47*	-4	15	23	28
O=C(Nc1ccccc1)c1ccc(-c2ccccc2C(F)(F)F)o1	20	27	44*	28	43	40	27
COc1ccccc1NC(=O)/C(C#N)=C/c1cccnc1	20	7	24	20	13	45	/
O=C(N/N=C/c1c[nH]c2ccccc12)c1sc2ccccc2c1Cl	25	/	-24	27	8	39	/
COc1ccc(Br)cc1[C@H]1[C@H]2C=CC[C@@H](C)[C@@H]2C(=O)N1Cc1ccccc1	10	-9	60*	19	/	12	42*
COc1ccc(CN2C(=O)[C@@H]3Cc4c([nH]c5ccccc45)C(C)(C)N3C2=O)cc1	27	-74	44*	9	/	43	22
SMILES	TIM10 inh	PfHsp90 yeast 2	tim10-1 inh	NALP3 yeast inh	NALP1 yeast inh	tim23-1 inh	tim10-1 conf
O=C(NC1CCCCCC1)C1c2ccccc2C(=O)N1Cc1cccnc1 (stereo not given)	-2	/	13	2	22	-2	/
S=c1[nH]nc(Cc2ccccc2)n1-c1ccccc1	13	/	23	22	0	1	/
CC(C)Sc1nnc(NC(=O)CCc2ccccc2)s1	13	/	10	10	5	16	/
COc1ccc(Cl)cc1Nc1nc(NCCO)nc(N2CCCC2)n1	32	5	28	23	29	4	/
O=C(N/N=C/c1ccccn1)c1cc(-c2ccc(Br)cc2)nc2ccccc12	38	106*	44*	27	-2	50	24
COC(=O)C(C)Nc1cccc(Br)c1 (stereo not given)	-2	-12	-1	-5	/	-1	/
Cc1ccc(C)c(S(=O)(=O)N2CCN(C(=O)C3CCN(c4ncnc5sc(C)c(C)c45)CC3)CC2)c1	-70	/	47*	8	/	41	28
O=C(NC(=S)NCc1ccccc1)c1ccccc1Br	12	-23	-3	26	14	43	/
CC(C)(C)C(=O)NCCN1C(=O)S/C(=C\c2ccc([N+](=O)[O-])cc2)C1=O	35	3	57*	17	43	45	44*
Cc1ccc(C)c(N2CCN(C(=O)c3ccc4nc(-c5ccco5)c(-c5ccco5)nc4c3)CC2)c1	5	/	44*	6	27	2	37*
CCCCNC(=O)/C(=C\c1ccc([N+](=O)[O-])o1)NC(=O)c1ccccc1	28	-7	38	18	-28	32	/
Cc1cccc(NC(=O)CC2SC(=O)N(c3ccccc3)C2=O)c1 (stereo not given)	35	28	43*	27	-1	43	37*
Cc1cc(/C=C\c2ccc3cc(N(C)C)ccc3[n+]2C)c(C)n1-c1ccccc1	29	108*	70*	35	/	32	50*
COc1cc(OC)c(C(=O)O/N=C(\N)c2cccc(C)c2)cc1OC	28	-15	48*	23	19	36	41*
CCN(C(=O)COC(=O)c1cccc(S(=O)(=O)N(C)C)c1)c1c(N)n(Cc2ccccc2)c(=O)[nH]c1=O	/	22	/	/	/	/	/
Clc1ccc(-n2ncc3c(NCc4ccco4)ncnc32)cc1	13	-14	23	16	12	16	/
O=C1C2C3C=CC(CO)(O3)C2C(=O)N1c1ccccc1-c1ccccc1 (stereo not given)	19	142*	53*	-22	0	-5	87*
CCn1c(SCC(=O)NC2CCCCC2)nnc1C(C)NC(=O)c1ccccc1F (stereo not given)	-11	24	2	5	31	-1	/
COc1cc(NC(=O)C2=C(N3CCOCC3)/C(=C/c3ccc(Cl)cc3)CC2)cc(OC)c1OC	20	-22	44*	9	28	31	44*
Cc1ccc2nc(-c3cccc(S(=O)(=O)N4CCCC4)c3)cn2c1	8	-24	-7	-24	-8	26	/
